The record followed here is PubChem BioAssay (EPA / NIEHS).

Structures are written as SMILES. Records with an inconclusive call do not appear. Calls of active or inactive are those of the source. The calls were made as follows: active = hit-call score of the fitted dose curve at least 0.9, where 1 is the maximum; inactive = score below 0.9.

Read-out in the assay: Cytochrome P450 2C9 (Homo sapiens) (UniProt P11712)
Briefly: CLD_CYP2C9_48hr: CellzDirect (CLD) Gene Expression Assay for xenobiotic metabolism (CYP2C9) at 48 hours (AID 2283701). How it is done: CLD_48hr is a cell-based, multiplexed-readout assay that uses hepatocyte, a human liver primary cell, with measurements taken at 48 hours after chemical dosing in a 96-well plate.CLD_CYP2C9_48hr is one of 16 assay component(s) measured or calculated from the CLD_48hr assay. It is designed to make measurements of mRNA induction, a form of inducible reporter, as detected with chemiluminescence signals by Quantitative Nuclease Protection Assay (qNPA) technology.Data from the assay component CLD_CYP2C9_48hr was analyzed at the endpoint, CLD_CYP2C9_48hr, in the positive analysis fitting direction relative to DMSO as the negative control and baseline of activity. Using a type of inducible reporter, gain-of-signal activity can be used to understand changes in the reporter gene as they relate to the gene CYP2C9. Furthermore, this assay endpoint can be referred to as a primary readout. To generalize the intended target to other relatable targets, this assay endpoint is annotated to the cyp intended target family, where subfamily is xenobiotic metabolism.
Human hepatocyte cultures were treated daily for two consecutive days with fresh dosing solutions containing appropriate concentrations of the 320 ToxCast chemicals (chemical identities were blinded to CellzDirect and other ToxCast collaborators), vehicle control (0.2% DMSO), and positive control inducers as summarized in Table 1. Due to the large number of treatment groups and chemicals examined, the ToxCast chemicals were divided into two groups (spanning two independent cultures of hepatocytes from separate donor preparations (Hu778: ToxCast plates 1 and 2; Hu776: ToxCast plates 3 and 4). Each preparation of human hepatocyte cultures was treated with respective vehicle control, medium only control, set of six positive controls/reference chemicals for the five hepatic receptor pathways, and a subset of eight of the ToxCast chemicals (indoxacarb, pyrithiobac-sodium, norflurazon, cyhalofop-butyl, methomyl, thiram, acetochlor, and propiconazole). These replicate data, coupled with internal replicates designed within the blinded ToxCast chemical library, provided additional data to evaluate interindividual differences between hepatocyte preparations and their potential impact on chemical profiles.Cell morphology and integrity were evaluated using phase-contrast microscopy as an indicator of hepatocyte cell health (Tyson & Green, 1987). Cultures for each treatment group (i.e., media, vehicle [0.2% DMSO], positive control inducers [multiple concentrations], and the ToxCast chemicals [multiple concentrations]) were observed and cell morphology was assessed relative to vehicle control cultures at each harvest time point (0, 6, 24, or 48 h). […] Images were evaluated at the conclusion of the study to assess changes in cell integrity and account for the effects of chemical exposure on uncharacteristic changes in concentration-dependent gene expression profiles. The results from these determinations of apparent cytotoxicity were annotated (yes/no) alongside the corresponding qNPA data for reference.At the conclusion of each treatment period, hepatocyte cultures (96-well) were washed with 1 volume of HBSS, lysed by addition of 25 ul ArrayPlate lysis buffer (HTG, Tucson, AZ), and 70 ul/well of Denaturation Oil, denatured by incubation at 95C for 10 min, and frozen at approximately -70C until analysis by nuclease protection assay (qNPA) (Roberts et al., 2007). For qNPA analysis, cell lysates were thawed at 50C for approximately 30 min, qNPA probes were added, and samples were incubated at 95C for 10 min to begin the detection process by denaturing the target RNA, dissociating the duplexes and secondary structure hybridization. At the conclusion of the hybridization period, S1 nuclease reagent was added to each sample to digest all nonprotected nucleotides at 50C for 60-90 min. […]
Turning to `Nc1c(Cl)c(F)nc(OCC(=O)O)c1Cl`, the compound was called inactive. In the case of `Cc1cnc(C2=NC(C)(C(C)C)C(=O)N2)c(C(=O)O)c1` (stereo not drawn), the result was inactive. In the case of `CCNP(=S)(OC)O/C(C)=C/C(=O)OC(C)C` (stereo not drawn) it was “inactive”; in that of `COc1cc(OC)nc(NC(=O)NS(=O)(=O)c2ncccc2OCC(F)(F)F)n1`, “inactive”; in that of `COC(=O)NS(=O)(=O)c1ccc(N)cc1`, “inactive”. In the case of `N#Cc1c(Cl)cccc1Cl` it was “inactive”. Next, `CCN(CC)C(=O)C(C)Oc1cccc2ccccc12` (stereo not drawn): “inactive”; `CS(=O)(=O)c1ccc(C(=O)C2C(=O)CCCC2=O)c([N+](=O)[O-])c1`: “inactive”. Turning to `COP(=S)(OC)SCn1nnc2ccccc2c1=O`, the compound was classed as inactive. Regarding `CC1(C)CCC(=Cc2ccc(Cl)cc2)C1(O)Cn1cncn1` (stereo not drawn), the compound was classed as inactive. Take `CC(C)Oc1cccc(NC(=O)c2ccccc2C(F)(F)F)c1`: the outcome was inactive. In the case of `CC1(C)CON(Cc2ccccc2Cl)C1=O` it was “inactive”; in that of `CCOc1nc(C(Cl)(Cl)Cl)ns1`, “inactive”.

For the compound `COCC(=O)N(c1c(C)cccc1C)C(C)C(=O)OC` (stereo not drawn), the result was inactive. Turning to `CCCCC(O)(Cn1cncn1)c1ccc(Cl)cc1Cl` (stereo not drawn), the compound was called inactive. With `CCCC(=NOCC)C1=C(O)CC(CC(C)SCC)CC1=O` (stereo not drawn), the compound was called inactive.

`OC(c1ccc(Cl)cc1)(c1ccc(Cl)cc1)C(Cl)(Cl)Cl`: the outcome was inactive. In the case of `CCCN(CC)CC1COC2(CCC(C(C)(C)C)CC2)O1` (stereo not drawn), the compound was classed as inactive.

Take `COC(=O)c1c(C(F)F)nc(C(F)(F)F)c(C2=NCCS2)c1CC(C)C`: the call was inactive. Next, `C=CCOC(=O)C(C)(C)OC(=O)c1cc(-n2c(=O)cc(C(F)(F)F)n(C)c2=O)ccc1Cl`: “inactive”. In the case of `CCOP(=S)(OCC)Oc1nc(Cl)n(C(C)C)n1` it was “inactive”; in that of `CCCCC(C#N)(Cn1cncn1)c1ccc(Cl)cc1` (stereo not drawn), “inactive”; in that of `N#CN=C1SCCN1Cc1ccc(Cl)nc1`, “inactive”. With `Cc1c(COC(=O)[C@@H]2[C@H](/C=C(\Cl)C(F)(F)F)C2(C)C)cccc1-c1ccccc1`, the result was inactive. Next, `CO/N=C(/C1=NOCCO1)c1ccccc1Oc1ncnc(Oc2ccccc2Cl)c1F`: “inactive”; `CC(C)N1C(=O)N(c2ccccc2)CSC1=NC(C)(C)C`: “inactive”; `CC1(C)C(C=C(Cl)Cl)C1C(=O)OC(C#N)c1cccc(Oc2ccccc2)c1` (stereo not drawn): “inactive”. `CSC(=O)c1c(C(F)F)nc(C(F)(F)F)c(C(=O)SC)c1CC(C)C`: the compound was classed as inactive.

With `COC(=O)NC(=S)Nc1ccccc1NC(=S)NC(=O)OC`, the call was inactive. Take `Cc1nc(N(C)C)nc(OC(=O)N(C)C)c1C`: the compound was called inactive. In the case of `CCOc1cc(C(C)(C)C)ccc1C1COC(c2c(F)cccc2F)=N1` (stereo not drawn) it was “inactive”; in that of `Cc1cc(C)nc(Nc2ccccc2)n1`, “inactive”. Next, `CCOP(=O)(OCC)Oc1nc(Cl)c(Cl)cc1Cl`: “inactive”; `CC1(C)C(C(=O)OC(C#N)c2cccc(Oc3ccccc3)c2)C1(C)C` (stereo not drawn): “inactive”. For the compound `CCOc1nc(F)cc2nc(S(=O)(=O)Nc3c(Cl)cccc3Cl)nn12`, the compound was classed as inactive. In the case of `Clc1cccc(C(Cl)(Cl)Cl)n1` it was “inactive”; in that of `O=c1n(Cl)c(=O)n(Cl)c(=O)n1Cl`, “inactive”. In the case of `COP(=O)(OC)O/C(C)=C/C(=O)N(C)C` it was “inactive”.
